Results as given in the supplement of paper PMC10646978.
± gives the standard deviation.

What was measured:
Settings in all cases: modulator concentration 10 µM
[1] = test system: RAW-Dual (murine macrophage reporter line); assay: NF-kB reporter (SEAP) activity fold change vs agonist alone; higher = enhanced NF-kB activity
Summary of the method: (§1)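 Overnight stimulation with a PRR agonist followed pre-incubation for 1 hour at 37 °C with compound at 10 μM final. This was done in RAW-Dual murine macrophage reporter cells seeded at 50 000 per well in 384-well plates. NF-κB (SEAP, QUANTI-Blue absorbance at 620 nm) and IRF (Lucia luciferase, QUANTI-Luc luminescence) were read from the supernatant. Each reporter's fold change relative to the mean agonist-only control on the same plate was averaged over replicate plates.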

[2] = test system: RAW-Dual (murine macrophage reporter line); assay: IRF reporter (Lucia luciferase) activity fold change vs agonist alone; higher = enhanced IRF activity
Summary of the method: as §1

[3] = test system: RAW-Dual (murine macrophage reporter line); assay: viability score (confluency relative to resting cells, overnight) (fraction); higher = more viable, active = viable (0.7 or more)
Summary of the method: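 RAW-Dual macrophages in 384-well plates were treated overnight with compound at 10 μM final. IncuCyte imaging recorded confluency, and IncuCyte software built two confluency masks across every imaged well. The viability score expresses confluency relative to resting cells and was judged against a cutoff, which a compound met only if both masks exceeded 70% of resting cells.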

[4] = agonist: CpG ODN 1826 0.5 ug/mL

SMILES | NF-kB reporter [1, 4] | NF-kB reporter ([1]; agonist: LPS 0.1 ug/mL) | NF-kB reporter ([1]; agonist: MPLA […]) | IRF reporter ([2]; agonist: 3'3'-cGAMP 10 ug/mL) | IRF reporter ([2]; agonist: LPS 0.1 ug/mL) | IRF reporter ([2]; agonist: MPLA […]) | viability score [3]
CC(C)(C)SCC(O)Cn1c2ccc(Br)cc2c2cc(Br)ccc21 (stereo unspecified) | 0.767 ± 0.06 | 0.846 ± 0.1 | 0.91 ± 0.098 | 0.844 ± 0.039 | 1.31 ± 0.079 | 1.4 ± 0.12 | 0.999 (active)
CN1CCCC(n2nc(Cc3ccc(Cl)cc3)c3ccccc3c2=O)CC1.Cl (stereo unspecified) | 0.135 ± 0.008 | 0.929 ± 0.12 | 1.42 ± 0.26 | 1.12 ± 0.14 | 1.19 ± 0.22 | 1.35 ± 0.4 | 0.587 (inactive)
CC(=NN1CCN(C2c3ccccc3-c3ccccc32)CC1)c1ccccc1O | 0.953 ± 0.12 | 0.94 ± 0.052 | 0.962 ± 0.069 | 1.02 ± 0.036 | 1.35 ± 0.12 | 0.984 ± 0.086 | 1.02 (active)
COc1ccc(C(=O)NCc2ccc(OCCN(C)C)cc2)cc1OC.Cl | 0.988 ± 0.15 | 1.05 ± 0.079 | 0.925 ± 0.059 | 0.88 ± 0.027 | 1.21 ± 0.1 | 1.08 ± 0.085 | 0.994 (active)
COC(=O)N[C@H](C(=O)N1CCC[C@H]1c1ncc(-c2ccc(-c3ccc(-c4cnc([C@@H]5CCCN5C(=O)[C@@H](NC(=O)OC)C(C)C)[nH]4)cc3)cc2)[nH]1)C(C)C.Cl.Cl | 0.437 ± 0.029 | 0.513 ± 0.032 | 0.759 ± 0.045 | 1.27 ± 0.042 | 1.85 ± 0.48 | 1.99 ± 0.46 | 0.204 (inactive)
O=S(=O)(Cc1ccccc1)Nc1ccccn1 | 0.951 ± 0.054 | 1.03 ± 0.084 | 0.893 ± 0.067 | 0.961 ± 0.032 | 1.49 ± 0.13 | 1.27 ± 0.15 | 1 (active)
CCOC(=O)[C@H](CCc1ccccc1)N[C@H]1CCc2ccccc2N(CC(=O)O)C1=O.Cl | 1.07 ± 0.083 | 0.961 ± 0.17 | 0.987 ± 0.021 | 0.947 ± 0.054 | 0.935 ± 0.076 | 0.967 ± 0.14 | 0.999 (active)
Cl.c1ccc(CC2=NCCN2)cc1 | 0.999 ± 0.14 | 1.08 ± 0.17 | 0.923 ± 0.051 | 0.887 ± 0.027 | 1.17 ± 0.22 | 1.13 ± 0.1 | 0.993 (active)
Cn1c(=O)c2c(ncn2CC(=O)O)n(C)c1=O [Prestw-1507] | 0.918 ± 0.25 | 1.19 ± 0.12 | 1.04 ± 0.086 | 0.945 ± 0.053 | 0.96 ± 0.099 | 1.17 ± 0.15 | 0.992 (active)
O=C(NCC1(O)Cc2ccccc2C1)c1cccc(Br)c1 | 1.09 ± 0.055 | 1.02 ± 0.093 | 1.03 ± 0.15 | 1.05 ± 0.069 | 1.2 ± 0.11 | 1.32 ± 0.1 | 0.677 (inactive)
COc1ccc(C(=O)Oc2ccc(-c3ccc(C)cc3)cc2)cc1OC | 0.744 ± 0.058 | 0.892 ± 0.042 | 1 ± 0.09 | 0.957 ± 0.069 | 1.22 ± 0.09 | 1.27 ± 0.15 | 0.996 (active)
COc1cc2c(cc1OC)C(=O)NC1(CCCC1)C2 | 1.24 ± 0.095 | 0.958 ± 0.073 | 0.959 ± 0.092 | 0.819 ± 0.05 | 0.872 ± 0.11 | 0.911 ± 0.17 | 1.02 (active)
O=S(=O)(c1ccccc1)N1CCOCC1 | 0.956 ± 0.057 | 0.992 ± 0.061 | 0.935 ± 0.071 | 0.981 ± 0.033 | 1.33 ± 0.21 | 1.15 ± 0.15 | 1 (active)
